AMA1 RON2 block: AMA1-RON2 (P. falciparum) interaction inhibition. AlphaScreen AMA1-biotinylated RON2 peptide binding. Potency, µM (highest dose often 58.2 µM), for inactives: at the highest dose activity change, negative = inhibition, most hits filed as inhibitors. 0.2% of 360,000 active. AID 720542;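 further: potency means the concentration at half of the fitted maximal effect; 0% = vehicle wells and -100% = peptide control; nearly all actives have a fitted effect of over 45% in size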
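AMA1 (3D7) with his tag at 25 nM final met compounds first, then biotinylated RON2 peptide at 25 nM; detection used donor plus acceptor beads, 10 µg/mL apiece, read by AlphaScreen after 30 min at room temperature.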
Shiga toxin inh: Shiga toxin inhibition; AID 2315; Vero cells, Shiga toxin protein synthesis inhibition reporter; 9.2% of 290,000 active; inhibition, % at 38.7 µM; in the data active means inhibition mostly above about 28%, no sharp cut-off; inactive means mostly below about 43%; further: 0% is about no effect
Pf growth 96h: inhibits malaria parasite growth, 96 h; P. falciparum luciferase reporter growth, 96 h; Potency, µM (series often up to 28.7 µM), for the others: at the top dose activity change, negative = inhibition, usual class: inhibitors; 6.9% of 320,000 active; further: potency means the concentration at half of the fitted maximal effect; on the % scale 0 is the no-effect control and ±100 the full control effect
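Infected RBCs, 2% Hct / 0.05% parasitemia final; luciferase-reporter P. falciparum; cpd 96 h, 37 C, 5% CO2; luciferase detection reagent; luminescence.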
Pf growth 48h: inhibits P. falciparum growth in the first generation, 48 h; P. falciparum luciferase growth in erythrocytes, 48 h; Potency, µM (series often up to 28.7 µM), for inactives: at the top dose activity change, negative = inhibition, most hits filed as inhibitors; 5.9% of 310,000 active; AID 504832; further: potency means the concentration at half of the fitted maximal effect; on the % scale 0 is the no-effect control and ±100 the full control effect
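Luminescence readout; reporter = integrated firefly luciferase in P. falciparum. RBC culture at 2% hematocrit, 0.1% parasitemia final, 37 C/5% CO2; decreased signal taken as growth inhibition.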
HCV inhibitor: inhibitors of hepatitis C virus infection; 3.4% of 340,000 active; Huh7.5.1 HCVcc-Cre infection, luciferase reporter, 44 h; AID 651820; Potency, µM (titrated, usually from 41.8 µM), inactives show at the top dose activity change, negative = inhibition, most hits filed as inhibitors; further: potency means the concentration at half of the fitted maximal effect; on the % scale 0 is the no-effect control and ±100 the full control effect
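Seed cells (1,000/well) for 4 h; treat with compound and infect with HCVcc-Cre, moi about 0.5. Incubate 44 h, then detect luciferase activity.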
Cycloheximide cs: counter-screen for Shiga toxin inhibitors: cycloheximide protein synthesis inhibition; cell reporter, cycloheximide protein synthesis inhibition counterscreen; max response, %; 12% of 300,000 active; in the data active means max response mostly above about 13%, no sharp cut-off; inactive means mostly below about 14%; further: read at 38.3 µM for the half of the compounds with a filed dose; 0% is about no effect
Starred values were filed as active, the others as inactive; ? = inconclusive; nt = not tested or not shown; [ ] = another dose, or the depositor's remark. An excerpt weighted towards active compounds, which were near 21% of everything screened. Unless noted, the call rests on the fitted dose curve; in most records, active means well fitted curve in the direction sought with a large enough effect; inconclusive means small, poorly fitted or top-dose-only effect, or another doubt; inactive means no such curve, though single readings can be large; an effect the other way counts as inactive or inconclusive.

SMILES	AMA1 RON2 block	Shiga toxin inh	Pf growth 96h	Pf growth 48h	HCV inhibitor	Cycloheximide cs
CN(C(=O)CSc1nccc(=O)[nH]1)C1CCCCC1	10%	nt	nt	nt	6%	nt
C#CCOCCOCCOCCNc1nc(N2CCN(C(=O)CCCCCCCCCCNC(=O)Cn3cc(C[C@@H](C)O)nn3)CC2)nc(N2CCN(C(=O)CCCCCCCCCCNC(=O)Cn3cc(C[C@@H](C)O)nn3)CC2)n1	?	nt	0.083µM*	0.13µM*	-3%	nt
N#CCCN/N=C(\Cc1nc2ccccc2[nH]1)c1ccccc1	42%	39	?	nt	7%	19
CCCCCCN1C[C@H](O)[C@@H](n2cc(C3CC3)nn2)C[C@@H]1c1ccccc1	0%	nt	nt	nt	nt	nt
CN=C1SC(CC(=O)Nc2ccccc2F)C(=O)N1/N=C/c1ccc(O)c(OC)c1 (configuration not stated)	-2%	6	-23%[5.75 µM]	-18%	?	20
O=C(Nc1ccc(S(=O)(=O)NCc2ccccc2)cc1)C1CCCCC1	-3%	15	12µM*	-13%	-17%	-1
O=C(O)C1CCCN1c1ncccc1[N+](=O)[O-] (configuration not stated)	-3%	-3	-19%	-2%	9%	-4
O=S(=O)(c1ccccc1)N(F)S(=O)(=O)c1ccccc1	3%	nt	29%	42%	20%	nt
O=C(N/N=C/c1cccc([N+](=O)[O-])c1)c1c[nH]c2ccccc12	-12%	79*	-14%	-12%	-7%	34*
O=C1c2ccccc2NC2(CCCC2)N1N=C1CCCC1	15%	74*	10%	17%	1%	29*
Cc1cccc(N2CCN(C(=O)c3c(C)nn(Cc4ccccc4Cl)c3C)CC2)c1C	-3%	-3	7.4µM*	nt	32µM*	10
CC(C)c1ncc(C(O)c2ccccc2)n1C (configuration not stated)	16%	8	22%	8%	15%	-1
COc1ccc(-c2nn(-c3ccccc3)cc2C(=O)O)cc1OC	5%	17	37%	nt	19%	17
COc1cccc(N2CCN(CC(=O)Nc3ccccc3C(=O)NCCc3ccccc3)CC2)c1	-16%	nt	?	?	?	nt
O=C(CN1CCN(c2ccc(F)cc2)CC1)c1ccc(O)cc1O	5%	-1	11%	7%	2%	1
CC(C)Oc1cccc(-c2cc(C(=O)NN3CCOCC3)c3ccccc3n2)c1	-2%	18	?	34%	-22%	12*
O=C(CN1C(=O)c2ccccc2S1(=O)=O)NCCSCc1ccccc1Cl	18%	27	-18%	25%	10%	13*
Cc1ccc(NS(=O)(=O)c2coc(C(N)=O)c2)cc1F	2%	-6	41%	6%	9%	3
Cc1ccc(-n2c(=S)[nH]c3ccccc3c2=O)cc1F	157%	nt	nt	nt	nt	nt
CCOC(=O)c1c(-c2ccc(-c3ccccc3)cc2)csc1NC(=O)CNCCN(C)C	-1%	5	?	nt	5.6µM*	6
O=C(O)c1ccc(N2C(=O)c3cccnc3C2=O)cc1	6%	30	151%	-5%	-3%	19*
Cc1cc(C)cc(C(O)c2ncc(-c3ccccc3)[nH]2)c1 (configuration not stated)	-19%	nt	nt	nt	nt	nt
CCOc1ccccc1-c1nc(-c2ccc(NC(=O)c3ccc(Br)o3)cc2)no1	4%	47	29%	2.9µM*	?	44*
COc1ccc(C(=O)OCC(=O)N2CCN(S(=O)(=O)c3ccc(C)cc3)CC2)cc1[N+](=O)[O-]	6%	nt	nt	nt	6%	nt
Cc1ccc(C(=O)Nc2ccc(O)c(C(=O)O)c2)o1	-9%	-7	nt	-6%	15%	-2
Cc1[nH]c2ccccc2c1C(=O)CSc1nc2cc(S(=O)(=O)N3CCCCC3)ccc2o1	?	1	-6%	?	7.1µM*	-3
CCOC(=O)N1CCC(N2C(=O)c3ccccc3C2Nc2cc(C(=O)OC)cc(C(=O)OC)c2)CC1 (configuration not stated)	1%	-11	8.3µM*	nt	4%	-5

Screening data (PubChem)
